12-LOX inh: Primary qHTS assay for inhibitors of human arachidonate 12S-lipoxygenase (ALOX12): Round 2. purified 12hLO, xylenol orange hydroperoxide absorbance. Potency, µM (top dose mostly 108 µM), without a hit: top-dose activity change, negative = inhibition, actives largely listed as inhibitors. Polyunsaturated fatty acid lipoxygenase ALOX12 (Homo sapiens), P18054. 580,000 compounds, 1.1% hits; also: potency is read from the fitted curve at half-maximal effect; % is scaled to controls: 0 for no effect and ±100 for the full control effect
Target sequence (P18054 whole entry, looked up): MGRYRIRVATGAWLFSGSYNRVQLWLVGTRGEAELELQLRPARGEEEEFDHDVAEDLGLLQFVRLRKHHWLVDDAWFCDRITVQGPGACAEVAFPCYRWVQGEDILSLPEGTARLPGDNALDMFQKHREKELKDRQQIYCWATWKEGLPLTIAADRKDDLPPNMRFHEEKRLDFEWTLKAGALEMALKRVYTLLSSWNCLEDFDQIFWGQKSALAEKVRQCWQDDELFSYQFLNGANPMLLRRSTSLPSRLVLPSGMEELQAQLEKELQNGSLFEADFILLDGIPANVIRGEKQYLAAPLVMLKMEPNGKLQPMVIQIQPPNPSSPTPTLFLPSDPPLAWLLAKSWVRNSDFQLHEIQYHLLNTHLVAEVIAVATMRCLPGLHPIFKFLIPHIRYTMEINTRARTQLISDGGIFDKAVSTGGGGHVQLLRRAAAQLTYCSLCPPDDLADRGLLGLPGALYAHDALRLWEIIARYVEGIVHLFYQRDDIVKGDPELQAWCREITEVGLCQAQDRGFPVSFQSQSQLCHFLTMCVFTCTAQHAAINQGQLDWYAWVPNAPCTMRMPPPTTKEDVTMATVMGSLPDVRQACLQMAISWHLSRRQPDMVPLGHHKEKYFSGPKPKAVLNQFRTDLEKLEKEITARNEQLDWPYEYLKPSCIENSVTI
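Hydroperoxide product was detected by ferrous iron/xylenol orange as the 573 to 405 nm absorbance ratio. Arachidonic acid at 40 uM (final) was turned over for 30 min at room temperature by 150 nM human 12hLO, pH 7.0 Hepes buffer, after 15 min compound preincubation.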
G9a inh: qHTS Assay for Inhibitors of Histone Lysine Methyltransferase G9a; G9a H3K9 monomethylation, AlphaScreen, 2 h; Potency, µM (series often up to 102 µM), inactives show top-dose activity, negative = inhibition, hits mostly inhibitors; 350,000 compounds, 8.8% hits; AID 504332, 2011; also: potency is read from the fitted curve at half-maximal effect; % is scaled to controls: 0 for no effect and ±100 for the full control effect; nearly all actives have a fitted effect of over 75% in size
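Quantitative HTS format: methyltransferase activity on a biotin-tagged H3K9 peptide is measured by AlphaScreen, using a rabbit anti-monomethyl-H3K9 antibody with streptavidin donor and anti-IgG acceptor beads. Final levels are 20 nM enzyme, 500 nM peptide, 20 uM SAM; 2 h RT.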
GRP78 ERSR act: qHTS for Inducers of the Endoplasmic Reticulum Stress Response (ERSR) in Human Glioma: qHTS. U87-MG GRP78 promoter luciferase reporter, 16 h. Potency, µM, without a hit: top-dose activation, most hits filed as activators. 420,000 compounds, 0.02% hits; also: potency is read from the fitted curve at half-maximal effect; series mostly up to about 76 µM; % of control where 0% means no effect; nearly all actives have a fitted effect of over 35% in size
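Stably transfected U87-MG human glioma cells carrying a GRP78-based luminescent sensor were seeded at 1000 cells/well, pin-dosed with compounds and incubated 16 h. Luciferase reagent was then added, and end-point luminescence was read after 10 min at room temperature.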
VDR inhibitor: Inhibitors of the vitamin D receptor (VDR): qHTS. VDR-SRC2-3 peptide fluorescence polarization, 2 h. Potency, µM, without a hit: max response, negative = inhibition, most hits filed as inhibitors. 400,000 compounds, 0.93% hits; also: potency is read from the fitted curve at half-maximal effect; % is scaled to controls: 0 for no effect and ±100 for the full control effect
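Signal is fluorescence polarization, reporting how far test compounds block the interaction of VDR with the SRC2-3 coregulator peptide after a 2 h room-temperature incubation.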
Sfp PPTase inh: qHTS Assay for Inhibitors of Bacillus subtilis Sfp phosphopantetheinyl transferase (PPTase) | 4'-phosphopantetheinyl transferase ffp (Bacillus subtilis), Q9F4F7 | Potency, µM, for the others: largest response in the series, negative = inhibition, actives largely listed as inhibitors | Biochemical Sfp PPTase activity, qHTS | 310,000 compounds, 3.5% hits;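 also: the enzyme is Sfp with the accession as filed and its product quenches rhodamine fluorescence; potency is read from the fitted curve at half-maximal effect; 0% = enzyme reaction without inhibitor and -100% = no enzyme wells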
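Compounds were incubated with enzyme (final 15 nM) for 15 min at room temperature before substrate addition started the reaction. Fluorescence at 525 nm excitation, 598 nm emission was recorded immediately and after 30 minutes.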
Sfp PPTase conf: Confirmation qHTS Assay for Inhibitors of Bacillus subtilis Sfp phosphopantetheinyl transferase (PPTase) | Potency, µM (titrated, usually from 114 µM), for inactives: top-dose activity change, negative = inhibition, hits mostly inhibitors | AID 2701, 2010 | Sfp PPTase enzymatic assay, qHTS titration | shares compounds with Sfp PPTase inh | 380 compounds, 79% hits;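 also: potency is read from the fitted curve at half-maximal effect; plate controls were uninhibited Sfp reaction for no effect and no enzyme control for full effect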
Sfp gel assay: Gel-Based Assay for Inhibitors of Bacillus subtilis Sfp phosphopantetheinyl transferase (PPTase). shares compounds with Sfp PPTase inh. purified Sfp, gel-based phosphopantetheinylation read-out. Potency, µM, hits mostly inhibitors. 210 compounds, 20% hits. AID 2707, 2010;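 active = potency below 100 µM; inconclusive = dose-dependent response but potency above 100 µM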;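 also: band intensities scaled against SCH202676 control wells before curve fitting; potency is an IC50 for inhibitors of Sfp transfer activity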
An asterisk follows results filed as active; i = inactive; ? = inconclusive; / = no result given; ! = repeats disagree; [ ] = another dose, or the depositor's remark. Shown is part of a subset that was picked to be rich in hits. Unless noted, calls follow the shape of the dose curve; as a rule, active = well fitted curve in the direction sought with a large enough effect; inconclusive = small, poorly fitted or top-dose-only effect, or another doubt; inactive = no such curve, though single readings can be large; an effect the other way counts as inactive or inconclusive.

SMILES	12-LOX inh	G9a inh	GRP78 ERSR act	VDR inhibitor	Sfp PPTase inh	Sfp PPTase conf	Sfp gel assay
CCc1ccc(CNc2ccc(O)cc2)cc1	/	?	?	22µM*	11µM*	37µM*	i
O=C(N/N=C/c1ccc(Cl)cc1Cl)c1cccc(F)c1	13%	48%[12.7 µM]	4%	-6%	20µM*	/	/
O=C(CSc1nnc(-c2ccncc2)n1Cc1ccco1)OC1CCCCC1	-14%	-39%[12.7 µM]	-5%	-20%	14µM*	53µM*	i
Cc1ccc(-n2c(CCC(=O)O)ccc2-c2cccs2)cc1	?	?	-2%	?	14µM*	24µM*	/
COC(=O)c1cccc(-n2c(CCC(=O)O)ccc2-c2cccs2)c1	0%	?	3%	-13%	4µM*	21µM*	?
O=C(COc1ccc(F)cc1)N1CCC(c2n[nH]c(=O)n2-c2ccccc2)CC1	6%	/	/	/	/	/	/
Cc1ccccc1-c1nccc(NCc2cccs2)n1	?	-3%[0.501 µM]	2%	?	89µM*	/	/
Cc1ccc(-c2cc(C(=O)N3CCN(c4ccc(F)cc4)CC3)c3ccccc3n2)o1	14µM*	45µM*	7%	0%	25µM*	/	/
CCn1c2ccccc2c2nnc(SCC(=O)Nc3cc(C)on3)nc21	-21%	-2%	-1%	12%	-5%	/	/
CN(Cc1ccccc1)C(=O)c1cccc(N2C(=O)C3CC=CCC3C2=O)c1 (stereo not drawn)	5%	-7%[2.33 µM]	-3%	2%	3%	/	/
Cc1ccc(S(=O)(=O)Nc2ccc(Nc3ccccc3)cc2)cc1	18µM*	/	-3%	-2%	-7%	/	/
CN(C)C(CNC(=O)Cc1c[nH]c2ccccc12)c1ccccc1 (stereo not drawn)	-2%	/	/	/	/	/	/
COCc1[nH]nc2c1C(c1ccc(OC)cc1)C(C#N)=C(N)O2 (stereo not drawn)	?	10%[12.7 µM]	-4%	18%	31%	/	/
COc1ccc(C)cc1NC(=O)Cn1nc(C(N)=O)c2ccccc2c1=O	0%	/	/	/	/	/	/
COC(=O)Cn1c(CCS(=O)(=O)c2ccc(C)c(C)c2)nc2ccccc21	18%	?	-3%	2%	11%	/	/
CC(=O)N=c1sc(S(N)(=O)=O)nn1C	1%	13µM*	-4%	-8%	25µM*!	47µM*	i
O=C(Nc1ccc(F)cc1)C1=CC(=O)N2CCN=C2S1	/	1µM*	/	/	0.56µM*	12µM*	/
COc1ccccc1NC(=O)c1c(NC(=O)CCC(=O)O)sc2c1CCCCC2	-9%	-48%	2%	-13%	10µM*	21µM*	/
CC(C)(C)OC(=O)NCCc1nnc(SCC(=O)c2ccc(Cl)cc2)o1	0%	-3%[12.7 µM]	-2%	-22%	-37%	/	/
Cc1noc(C)c1CSCC(=O)N(C)CC(=O)Nc1ccccc1Br	-4%	-1%	-6%	-12%	/	/	/
CC(C)N(C(=O)Cn1c(CN2CCCCC2)nc2ccccc21)c1ccccc1	45%	/	/	/	/	/	/
CCOc1ccccc1CNc1ccc(O)cc1	?	-137%[59 µM]	17%	40µM*	10µM*	11µM*	i
CC(Oc1ccccc1Cl)c1nnc(N)s1 (stereo not drawn)	0%	52%[59 µM]	-8%	-2%	2%	/	/
O=C(Nc1ccccc1)Oc1ccc[nH]c1=O	?	?	4%	-10%	6.3µM*	21µM*	i
COc1ccc(Cc2nc3nccc(-c4ccc(OC)cc4)n3n2)cc1	22%	/	/	/	/	/	/
SMILES	12-LOX inh	G9a inh	GRP78 ERSR act	VDR inhibitor	Sfp PPTase inh	Sfp PPTase conf	Sfp gel assay
O=[N+]([O-])c1ccc(N2CCN(Cc3cccc([N+](=O)[O-])c3)CC2)cc1	-5%	-11%	-4%	-19%	3%	/	/
c1cc2nc(C3CCCCC3)[nH]c2cn1	34%[176 µM]	/	/	/	/	/	/
CN(C)CCCN1c2ccccc2CCc2ccc(Cl)cc21	?	8%[21.5 µM]	-4%	-4%	56µM*!	?	i
O=S(=O)(NNc1cccc(Cl)n1)c1ccc(Cl)cc1	-7%	/	-2%	4%	40µM*	/	/
COc1ccc(Br)cc1CNc1ccc(O)cc1	?	?	?	25µM*	20µM*	?	?
CCOc1ccccc1NC(=O)c1c(NC(=O)c2ccccc2)sc2c1CCCC2	-3%	-3%[59 µM]	-3%	-6%	/	/	/
O=C(c1cnn(C(=O)COc2ccccc2F)c1)c1cc(F)ccc1O	?	-8%	-6%	?	20%	/	/
Cc1ccc(NC(=S)NC(=O)c2sc3ccccc3c2Cl)c(C(=O)O)c1	/	45µM*	/	/	16µM*	53µM*	/
O=C(O)CNc1nc(-c2ccccc2)c2cc([N+](=O)[O-])ccc2n1	-23%	7.9µM*	-5%	-25%	6.3µM*	15µM*	?
Cc1c(CN2CCCC(C)C2)c(O)n(CCO)c(=O)c1C#N (stereo not drawn)	?	/	-1%	-1%	15%	/	/
CC1CCN(c2cc(C#N)c(C#N)cc2[N+](=O)[O-])CC1	-17%	-3%[59 µM]	0%	-3%	1%	/	/
N#CC(c1nc2ccccc2nc1N1CCCC1)S(=O)(=O)c1ccccc1 (stereo not drawn)	?	?	1%	5%	-26%	/	/
Cc1cccc(NC(=O)NNS(=O)(=O)c2ccc(F)cc2)c1	6%	20%[59 µM]	-6%	-3%	25%	/	/
O=[N+]([O-])c1cc(N=Cc2cccnc2)cc2ccc3ccccc3c12	5%	/	/	/	/	/	/
O=C(Cc1ccccc1Nc1c(Cl)cccc1Cl)OCO/N=[N+](\[O-])N1CCCC1	/	/	2%	?	22µM*	26µM*	?
O=C(O)CCC(=O)Nc1sc2c(c1C(=O)Nc1ccccc1)CCCCC2	14µM*!	28µM*	2%	?	13µM*	15µM*	/
O=C(OCc1ccccc1)c1cccnc1	11%	1.4µM*	-1%	-4%	32µM*	37µM*	?
O=C(Nc1ccc(Cl)cc1C(=O)O)c1ccc2c(c1)C(=O)N(Cc1ccco1)C2=O	?	11µM*	1%	?	-23%	/	/
Cn1c(/N=C/c2c(O)ccc3ccccc23)nc2ccccc21	?	1.8µM*	1%	35µM*	0.89µM*	-9%	/
CN(CCCN1c2ccccc2CCc2ccccc21)CC(=O)c1ccc(Cl)cc1	?	?	-1%	40µM*	50µM*	37µM*	i
CCOc1ccc(NC(=O)C2CC(=O)N(Cc3ccco3)C2)cc1 (stereo not drawn)	12%	15%[12.7 µM]	4%	-17%	/	/	/
CCCn1nc(C(=O)OCc2nnc(-c3ccccc3)o2)c2ccccc2c1=O	3%	/	/	/	/	/	/
CS(=O)(=O)c1nc(S(=O)(=O)c2ccc(Cl)cc2)c(NCc2ccccc2)s1	-19%	/	/	/	/	/	/

From PubChem
